Measurements from PubChem BioAssay AID1159580 (chemical genetic matrix, 2015).
The whole screen tested about 5,500 compounds, of which about 2,000 (36%) were called active. Another 18% or so got no clear call; they are omitted. Rule as the data show it: active = normalized growth mostly below about 0.91 (no sharp cut-off); inconclusive = no clear call, values can overlap the other calls; inactive = mostly above about 0.92. The list shows a part of the results.

Assay: chemical genetic growth profiling, strain panel (AID 1159580);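 also: tested at 20 µM; growth read once vehicle control cultures reached saturation at 30 °C; 1 = growth at the plate median or of vehicle wells; lower values mean less growth of the strain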
Conditions: growth OD
[1] = S. cerevisiae deletion strains, locus YAL013W, strain DEP1, active compounds read low
[2] = S. cerevisiae deletion strains, locus YBR229C, strain ROT2, active compounds read low
[3] = S. cerevisiae deletion strains, locus YDL101C, strain DUN1, active compounds read low
[4] = S. cerevisiae deletion strains, locus YDR150W, strain NUM1, active compounds read low
[5] = S. cerevisiae deletion strains, locus YEL061C, strain CIN8, active compounds read low
[6] = S. cerevisiae deletion strains, locus YGR078C, strain PAC10, active compounds read low
[7] = S. cerevisiae deletion strains, locus YHR030C, strain SLT2, active compounds read low
[8] = S. cerevisiae deletion strains, locus YJR043C, strain POL32, active compounds read low
[9] = S. cerevisiae deletion strains, locus YJR075W, strain HOC1, active compounds read low
[10] = S. cerevisiae deletion strains, locus YLR039C, strain RIC1, active compounds read low
[11] = S. cerevisiae deletion strains, locus YLR262C, strain YPT6, active compounds read low
[12] = S. cerevisiae deletion strains, locus YMR263W, strain SAP30, active compounds read low
[13] = S. cerevisiae deletion strains, locus YNL128W, strain TEP1, active compounds read low
[14] = S. cerevisiae deletion strains, locus YNL153C, strain GIM3, active compounds read low
[15] = S. cerevisiae deletion strains, locus YNL322C, strain KRE1, active compounds read low
[16] = S. cerevisiae deletion strains, locus YPL055C, strain LGE1, active compounds read low
[17] = S. cerevisiae deletion strains, locus YPL241C, strain CIN2, active compounds read low

Measured: normalized growth

N[C@@H](C(=O)O)c1ccccc1
inactive: [1] 1 | [2] 1 | [3] 1.01 | [4] 0.997 | [5] 1 | [6] 0.998 | [7] 0.927 | S. cerevisiae deletion strains, locus YHR087W, strain rtc3, active compounds read low 0.998 | [8] 1.01 | [9] 0.992 | [10] 0.981 | S. cerevisiae deletion strains, locus YLR058C, strain SHM2 (second series), active compounds read low 0.992 | S. cerevisiae deletion strains, locus YLR085C, strain ARP6, active compounds read low 1.04 | [11] 0.954 | S. cerevisiae deletion strains, locus YML094W, strain GIM5, active compounds read low 1.03 | S. cerevisiae deletion strains, locus YMR219W, strain ESC1, active compounds read low 1 | [12] 0.987 | [13] 0.985 | [14] 0.999 | S. cerevisiae deletion strains, locus YNL298W, strain CLA4 (second series), active compounds read low 1.02 | [15] 1.01 | S. cerevisiae deletion strains, locus YNR030W, strain Alg12, active compounds read low 1.03 | [16] 0.996 | [17] 1.02 | S. cerevisiae deletion strains, locus YPR135W, strain CTF4, active compounds read low 0.974

CC1(C)C(C=C(Cl)Cl)C1C(=O)OC(C#N)c1cccc(Oc2ccccc2)c1 (stereo unspecified)
inactive: [1] 0.996 | S. cerevisiae deletion strains, locus YBR021W, strain FUR4, active compounds read low 0.962 | [2] 0.986 | S. cerevisiae deletion strains, locus YCL029C, strain bik1, active compounds read low 1.01 | S. cerevisiae deletion strains, locus YDL035C, strain GPR1, active compounds read low 0.998 | S. cerevisiae deletion strains, locus YDL074C, strain BRE1, active compounds read low 1.01 | [3] 0.993 | S. cerevisiae deletion strains, locus YDL134C, strain PPH21, active compounds read low 0.995 | S. cerevisiae deletion strains, locus YDL185W, strain tfp1, active compounds read low 0.996 | S. cerevisiae deletion strains, locus YDL192W, strain arf1, active compounds read low 1 | S. cerevisiae deletion strains, locus YDR101C, strain arx1, active compounds read low 0.996 | [4] 1 | S. cerevisiae deletion strains, locus YDR162C, strain NBP2, active compounds read low 1.02 | S. cerevisiae deletion strains, locus YDR318W, strain mcm21, active compounds read low 0.983 | S. cerevisiae deletion strains, locus YDR388W, active compounds read low 1 | S. cerevisiae deletion strains, locus YDR502C, strain sam2, active compounds read low 0.998 | [5] 0.999 | S. cerevisiae deletion strains, locus YER110C, active compounds read low 0.99 | S. cerevisiae deletion strains, locus YER155C, strain BEM2, active compounds read low 0.999 | S. cerevisiae deletion strains, locus YER167W, strain BCK2, active compounds read low 0.987 | S. cerevisiae deletion strains, locus YGL078C, strain dbp3, active compounds read low 1 | S. cerevisiae deletion strains, locus YGL086W, strain mad1, active compounds read low 0.954 | S. cerevisiae deletion strains, locus YGL248W, strain PDE1, active compounds read low 0.983 | [6] 1.01 | S. cerevisiae deletion strains, locus YGR135W, strain pre9, active compounds read low 0.992 | S. cerevisiae deletion strains, locus YGR229C, strain SMI1, active compounds read low 1 | S. cerevisiae deletion strains, locus YGR252W, strain gcn5, active compounds read low 0.95 | [7] 0.99 | S. cerevisiae deletion strains, locus YHR079C, strain IRE1 (second series), active compounds read low 1 | S. cerevisiae deletion strains, locus YHR094C, strain hxt1, active compounds read low 0.998 | S. cerevisiae deletion strains, locus YHR129C, strain ARP1, active compounds read low 0.997 | S. cerevisiae deletion strains, locus YHR200W, strain rpn10, active compounds read low 0.992 | S. cerevisiae deletion strains, locus YIL066C, strain RNR3, active compounds read low 0.98 | S. cerevisiae deletion strains, locus YIL073C, strain SPO22, active compounds read low 0.99 | S. cerevisiae deletion strains, locus YIL125W, strain kgd1, active compounds read low 1.01 | S. cerevisiae deletion strains, locus YIR030C, strain dcg1, active compounds read low 0.998 | S. cerevisiae deletion strains, locus YJL095W, strain BCK1, active compounds read low 1.01 | S. cerevisiae deletion strains, locus YJL134W, strain LCB3, active compounds read low 0.984 | S. cerevisiae deletion strains, locus YJL168C, strain set2, active compounds read low 1 | S. cerevisiae deletion strains, locus YJL187C, strain SWE1 (second series), active compounds read low 1 | [8] 0.987 | [9] 0.998 | S. cerevisiae deletion strains, locus YKL009W, strain mrt4, active compounds read low 0.96 | S. cerevisiae deletion strains, locus YKL068W, active compounds read low 1 | S. cerevisiae deletion strains, locus YKL085W, strain MDH1 (second series), active compounds read low 0.992 | S. cerevisiae deletion strains, locus YKL085W, strain MDH1, active compounds read low 0.992 | S. cerevisiae deletion strains, locus YKL190W, strain CNB1, active compounds read low 1 | S. cerevisiae deletion strains, locus YKR001C, strain vps1, active compounds read low 0.976 | [10] 0.969 | S. cerevisiae deletion strains, locus YLR058C, strain SHM2, active compounds read low 0.993 | S. cerevisiae deletion strains, locus YLR102C, strain apc9, active compounds read low 1 | [11] 0.99 | S. cerevisiae deletion strains, locus YLR268W, strain sec22, active compounds read low 1 | S. cerevisiae deletion strains, locus YLR330W, strain CHS5, active compounds read low 0.995 | S. cerevisiae deletion strains, locus YLR342W, strain FKS1 (second series), active compounds read low 0.951 | S. cerevisiae deletion strains, locus YLR371W, strain rom2, active compounds read low 1 | S. cerevisiae deletion strains, locus YLR418C, strain cdc73, active compounds read low 1.05 | S. cerevisiae deletion strains, locus YML016C, strain PPZ1, active compounds read low 0.994 | S. cerevisiae deletion strains, locus YML032C, strain rad52, active compounds read low 0.98 | S. cerevisiae deletion strains, locus YML124C, strain tub3, active compounds read low 0.998 | S. cerevisiae deletion strains, locus YMR078C, strain ctf18, active compounds read low 0.98 | S. cerevisiae deletion strains, locus YMR223W, strain ubp8, active compounds read low 0.974 | [12] 1.01 | S. cerevisiae deletion strains, locus YMR307W, strain GAS1, active compounds read low 0.94 | S. cerevisiae deletion strains, locus YNL067W, strain RPL9B, active compounds read low 1.01 | [13] 1 | [14] 1.01 | S. cerevisiae deletion strains, locus YNL233W, strain BNI4, active compounds read low 1.01 | S. cerevisiae deletion strains, locus YNL250W, strain rad50, active compounds read low 0.993 | S. cerevisiae deletion strains, locus YNL271C, strain bni1, active compounds read low 0.998 | S. cerevisiae deletion strains, locus YNL298W, strain CLA4, active compounds read low 0.964 | S. cerevisiae deletion strains, locus YNL307C, strain MCK1, active compounds read low 0.991 | [15] 0.994 | S. cerevisiae deletion strains, locus YNR052C, strain pop2, active compounds read low 0.979 | S. cerevisiae deletion strains, locus YOL006C, strain TOP1, active compounds read low 1.03 | S. cerevisiae deletion strains, locus YOL012C, strain htz1 1.96 | S. cerevisiae deletion strains, locus YOL147C, strain pex11, active compounds read low 1.01 | S. cerevisiae deletion strains, locus YOR061W, strain CKA2, active compounds read low 0.997 | S. cerevisiae deletion strains, locus YOR069W, strain VPS5, active compounds read low 0.995 | S. cerevisiae deletion strains, locus YOR136W, strain idh2, active compounds read low 1 | S. cerevisiae deletion strains, locus YOR144C, strain elg1, active compounds read low 0.997 | S. cerevisiae deletion strains, locus YOR184W, strain ser1, active compounds read low 0.983 | S. cerevisiae deletion strains, locus YOR316C, strain cot1, active compounds read low 0.996 | [16] 1.03 | [17] 1 | S. cerevisiae deletion strains, locus YPR119W, strain clb2, active compounds read low 1.01 | S. cerevisiae deletion strains, locus YPR141C, strain kar3, active compounds read low 0.992 | S. cerevisiae deletion strains, locus YPR163C, strain tif3, active compounds read low 1.01 | S. cerevisiae deletion strains, locus YPR167C, strain met16, active compounds read low 0.99 | S. cerevisiae deletion strains, strain wtn01, active compounds read low 0.991 | S. cerevisiae strains, strain wild type, active compounds read low 1.01
